# Source: PubChem BioAssay (EPA / NIEHS)
# Results filed as inconclusive are left out. Calls of active or inactive are those of the source. How the source made its calls, unless noted: active means hit-call score of the fitted dose curve at least 0.9, where 1 is the maximum; inactive means score below 0.9.
# How the values were obtained:
# [1] = molecular target: Retinoic acid receptor RXR-alpha (Homo sapiens) (UniProt P19793); assay: ATG_RXRa_TRANS: Attagene TRANS-FACTORIAL HepG2 Assay for human Retinoid X Receptor alpha (RXRa) (AID 2283012; active means hit-call score of the fitted dose curve at least 0.9, where 1 is the maximum)
# Chain of Retinoic acid receptor RXR-alpha (Homo sapiens) (P19793 whole entry, looked up, the tested form may be a part): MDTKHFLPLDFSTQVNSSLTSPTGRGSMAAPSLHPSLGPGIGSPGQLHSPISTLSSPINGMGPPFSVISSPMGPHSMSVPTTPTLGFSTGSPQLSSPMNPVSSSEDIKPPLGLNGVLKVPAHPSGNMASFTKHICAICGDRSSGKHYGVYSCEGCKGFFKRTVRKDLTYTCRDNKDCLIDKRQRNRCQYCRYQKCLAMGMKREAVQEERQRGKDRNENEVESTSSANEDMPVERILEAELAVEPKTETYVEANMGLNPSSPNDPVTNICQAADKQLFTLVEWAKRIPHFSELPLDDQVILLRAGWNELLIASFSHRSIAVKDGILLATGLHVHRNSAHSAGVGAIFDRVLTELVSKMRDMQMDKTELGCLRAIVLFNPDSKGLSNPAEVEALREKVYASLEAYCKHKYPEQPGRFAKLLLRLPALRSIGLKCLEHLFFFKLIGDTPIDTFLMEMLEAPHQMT
# Procedure, shortened: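 Chimeric NR-GAL4 trans-activation in HepG2, 24 h treatment; reporter transcripts quantified by fluorescence on capillary electrophoresis, analysed for upward change from DMSO.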
# [2] = molecular target: human Retinoid X Receptor beta (RXRb), RXRB (gene 6257) (UniProt P28702); assay: ATG_RXRb_TRANS: Attagene TRANS-FACTORIAL HepG2 Assay for human Retinoid X Receptor beta (RXRb) (AID 2283013; active means hit-call score of the fitted dose curve at least 0.9, where 1 is the maximum)
# Chain of human Retinoid X Receptor beta (RXRb), RXRB (gene 6257) (P28702 whole entry, looked up, the tested form may be a part): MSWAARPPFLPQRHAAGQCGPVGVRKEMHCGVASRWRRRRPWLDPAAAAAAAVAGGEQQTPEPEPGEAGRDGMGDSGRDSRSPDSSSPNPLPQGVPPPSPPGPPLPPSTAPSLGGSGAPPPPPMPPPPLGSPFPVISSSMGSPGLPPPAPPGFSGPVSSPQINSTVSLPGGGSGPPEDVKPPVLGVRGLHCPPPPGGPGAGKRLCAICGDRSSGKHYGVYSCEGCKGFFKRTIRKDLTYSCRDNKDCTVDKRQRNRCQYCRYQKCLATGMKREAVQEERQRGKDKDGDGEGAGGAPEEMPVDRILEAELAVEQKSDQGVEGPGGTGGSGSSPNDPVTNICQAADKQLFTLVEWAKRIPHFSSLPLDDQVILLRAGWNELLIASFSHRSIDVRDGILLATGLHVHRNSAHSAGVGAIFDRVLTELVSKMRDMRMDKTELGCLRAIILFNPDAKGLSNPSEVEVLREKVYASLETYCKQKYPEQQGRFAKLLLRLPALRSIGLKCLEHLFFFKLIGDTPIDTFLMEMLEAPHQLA
# Procedure, shortened: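 After a 24 h incubation with test chemical, transfected HepG2 cells carrying NR-Gal4 fusions and GAL4-UAS reporter transcription units yield RNA whose reporter cDNA is FAM-labelled, HpaI-cut and sized by capillary electrophoresis; increases over DMSO are scored.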
# [3] = molecular target: human Thyroid Receptor alpha (THRa1), THRA (gene 7067) (UniProt P10827); assay: ATG_THRa1_TRANS: Attagene TRANS-FACTORIAL HepG2 Assay for human Thyroid Receptor alpha (THRa1) (AID 2283014; active means hit-call score of the fitted dose curve at least 0.9, where 1 is the maximum)
# Chain of human Thyroid Receptor alpha (THRa1), THRA (gene 7067) (P10827 whole entry, looked up, the tested form may be a part): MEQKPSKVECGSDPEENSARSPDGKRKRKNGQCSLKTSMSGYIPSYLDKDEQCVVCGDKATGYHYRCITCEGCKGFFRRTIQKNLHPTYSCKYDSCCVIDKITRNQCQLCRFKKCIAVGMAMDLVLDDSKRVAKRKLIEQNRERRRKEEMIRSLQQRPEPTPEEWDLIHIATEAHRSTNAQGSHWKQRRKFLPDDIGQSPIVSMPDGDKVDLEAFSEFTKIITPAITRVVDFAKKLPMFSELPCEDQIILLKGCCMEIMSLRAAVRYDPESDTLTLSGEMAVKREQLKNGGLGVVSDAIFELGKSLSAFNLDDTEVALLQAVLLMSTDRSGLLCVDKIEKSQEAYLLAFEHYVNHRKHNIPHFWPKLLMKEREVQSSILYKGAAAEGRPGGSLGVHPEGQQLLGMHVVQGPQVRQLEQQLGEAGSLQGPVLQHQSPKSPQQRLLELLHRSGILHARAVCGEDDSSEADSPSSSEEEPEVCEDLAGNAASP
# Procedure, shortened: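 First, HepG2 cells receive multiple GAL4-UAS reporter units and the chimeric receptor. They are then dosed for 24 h, after which RNA is reverse-transcribed, amplified, labelled, HpaI-cut and sized by capillary electrophoresis; gain relative to DMSO is scored.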
# [4] = read-out: E-selectin (Homo sapiens) (UniProt P16581); assay: BSK_3C_Eselectin: BioMAP Diversity Plus: 3C Assay for Eselectin Biomarker Activity (AID 2283015); conditions: primary human endothelial cells (HUVEC); actives raise or lower the signal;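 on outcome: cell surface E-selectin protein quantified by ELISA 24 h after dosing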
# Procedure, shortened: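 Human vascular endothelium from umbilical vein is exposed to test chemicals for 24 h. E-selectin levels are read by ELISA and compared with DMSO controls.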
# [5] = read-out: Interleukin-1 alpha (IL1a), IL1A (gene 3552); assay: BSK_BE3C_IL1a: BioMAP Diversity Plus: BE3C Assay for Interleukin-1 alpha (IL1a) Biomarker Activity (AID 2283016); conditions: primary human bronchial epithelial cells; actives raise or lower the signal
# Procedure, shortened: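 Measured in human lung primary bronchial epithelial cells: IL-1a by ELISA at 24 h after dosing, with bidirectional fitting against DMSO.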
# [6] = read-out: Monocyte Chemoattractant Protein-1 (MCP1), CCL2 (gene 6347); assay: BSK_3C_MCP1: BioMAP Diversity Plus: 3C Assay for Monocyte Chemoattractant Protein-1 (MCP1) Biomarker Activity (AID 2283017); conditions: primary human endothelial cells (HUVEC); actives raise or lower the signal
# Procedure, shortened: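 Endothelial cells from human umbilical vein are dosed with chemical, cultured 24 h, then assayed for MCP-1 by ELISA; both increases and decreases are modelled against DMSO controls.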
# [7] = read-out: Monocyte Chemoattractant Protein-1 (MCP1), CCL2 (gene 6347); assay: BSK_4H_MCP1: BioMAP Diversity Plus: 4H Assay for Monocyte Chemoattractant Protein-1 (MCP1) Biomarker Activity (AID 2283018); conditions: primary human endothelial cells (HUVEC); actives raise or lower the signal
# Procedure, shortened: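 Primary human umbilical vein endothelium is exposed to chemical for 24 h before MCP-1 is assayed by ELISA. Concentration-response fitted bidirectionally relative to DMSO.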
# [8] = read-out: Human Leukocyte Antigen - DR isotype (HLADR), HLA-DRA (gene 3122); assay: BSK_3C_HLADR: BioMAP Diversity Plus: 3C Assay for Human Leukocyte Antigen - DR isotype (HLADR) Biomarker Activity (AID 2283019); conditions: primary human endothelial cells (HUVEC); actives raise or lower the signal;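 on outcome: ELISA of cell-surface HLA-DR on HUVEC 24 h after dosing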
# Procedure, shortened: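 Endothelial cells from human umbilical vein are treated with test chemical; after 24 h, HLA-DR levels are measured by ELISA. Data are fitted in both directions using DMSO as the baseline.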
# [9] = read-out: Interleukin-8 (IL8), CXCL8 (gene 3576); assay: BSK_3C_IL8: BioMAP Diversity Plus: 3C Assay for Interleukin-8 (IL8) Biomarker Activity (AID 2283020); conditions: primary human endothelial cells (HUVEC); actives raise or lower the signal
# Procedure, shortened: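 Using DMSO-treated wells as the baseline, bidirectional curve fitting was applied to ELISA-measured IL-8 from human umbilical vein endothelial cultures sampled 24 h after compound addition.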
# [10] = read-out: Monokine induced gamma interferon (MIG), CXCL9 (gene 4283); assay: BSK_3C_MIG: BioMAP Diversity Plus: 3C Assay for Monokine induced gamma interferon (MIG) Biomarker Activity (AID 2283021); conditions: primary human endothelial cells (HUVEC); actives raise or lower the signal
# Procedure, shortened: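 ELISA-measured MIG in dosed HUVEC 3C cultures at 24 h, analysed by bidirectional fitting with DMSO defining baseline activity.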
# [11] = molecular target: human Vitamin D Receptor (VDR), VDR (gene 7421) (UniProt P11473); assay: ATG_VDR_TRANS: Attagene TRANS-FACTORIAL HepG2 Assay for human Vitamin D Receptor (VDR) (AID 2283022; active means hit-call score of the fitted dose curve at least 0.9, where 1 is the maximum)
# Chain of human Vitamin D Receptor (VDR), VDR (gene 7421) (P11473 whole entry, looked up, the tested form may be a part): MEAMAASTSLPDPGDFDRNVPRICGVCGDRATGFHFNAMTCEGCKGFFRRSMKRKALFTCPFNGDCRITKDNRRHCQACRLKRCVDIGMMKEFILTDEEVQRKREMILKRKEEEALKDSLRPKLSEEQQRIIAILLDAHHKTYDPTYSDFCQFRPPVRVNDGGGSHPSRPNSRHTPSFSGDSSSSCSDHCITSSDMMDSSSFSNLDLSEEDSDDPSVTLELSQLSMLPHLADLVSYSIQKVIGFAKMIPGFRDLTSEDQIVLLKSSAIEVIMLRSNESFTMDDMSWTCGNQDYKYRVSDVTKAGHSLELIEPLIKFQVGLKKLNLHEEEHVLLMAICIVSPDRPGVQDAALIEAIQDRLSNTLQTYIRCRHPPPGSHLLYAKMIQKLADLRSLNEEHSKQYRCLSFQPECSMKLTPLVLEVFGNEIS
# Procedure, shortened: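 Fluorescence of labelled reporter cDNA fragments, resolved by capillary electrophoresis, gives mRNA induction after 24 h treatment of HepG2 cells carrying transfected Gal4-fusion reporter units. Activity is fitted in the positive direction with DMSO as baseline.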
# [12] = BSK_3C_SRB: Viability Assessment in the BioMAP Diversity Plus: 3C Assay (AID 2283023); conditions: primary human endothelial cells (HUVEC);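 further: cells read 24 h after compound dosing; fitted both ways against DMSO so a hit may be signal rise or drop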
# Procedure, shortened: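 Cells were dosed with chemical, cultured 24 h, fixed with 10% TCA, stained with 0.1% SRB and read at 560 nm. Human umbilical vein endothelium was used; DMSO served as negative control and baseline.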
# [13] = read-out: Matrix Metallopeptidase 1 (MMP1), MMP1 (gene 4312); assay: BSK_BE3C_MMP1: BioMAP Diversity Plus: BE3C Assay for Matrix Metallopeptidase 1 (MMP1) Biomarker Activity (AID 2283024); conditions: primary human bronchial epithelial cells; actives raise or lower the signal
# Procedure, shortened: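 In this multiplexed primary-cell system, human bronchial epithelium received chemicals for 24 h before an ELISA for MMP1. Values reflect bidirectional fits normalised to the DMSO baseline.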
# [14] = BSK_3C_Vis: BioMAP Diversity Plus: 3C Assay for Morphology Visualization (AID 2283025); conditions: primary human endothelial cells (HUVEC);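 further: fitted both ways so gain or loss versus DMSO counts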;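 on AC50: light microscopy image of cell morphology used as background control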
# Procedure, shortened: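 Light-microscopy morphology readout, 24 h exposure, human primary umbilical vein endothelium; analysed relative to DMSO with bidirectional fitting.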
# [15] = read-out: Pselectin, SELP (gene 6403); assay: BSK_4H_Pselectin: BioMAP Diversity Plus: 4H Assay for Pselectin Biomarker Activity (AID 2283026); conditions: primary human endothelial cells (HUVEC); actives raise or lower the signal
# Procedure, shortened: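 Bidirectional fits against DMSO gave the endpoint. Cells: primary human umbilical vein endothelium, chemical-treated for 24 h before ELISA detection of P-selectin.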
# [16] = BSK_4H_SRB: Viability Assessment in the BioMAP Diversity Plus: 4H Assay (AID 2283027); conditions: primary human endothelial cells (HUVEC);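 further: cells exposed to compound for 24 h before staining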;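 on AC50: curves fitted both ways versus DMSO so AC50 may be loss or gain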
# Procedure, shortened: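 HUVEC, 24 h post-dose; 10% TCA fix, 0.1% SRB stain, A560 nm. Total protein = overt cytotoxicity, parallel to biomarker read. Bidirectional fit vs DMSO baseline.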
# [17] = BSK_BE3C_SRB: Viability Assessment in the BioMAP Diversity Plus: BE3C Assay (AID 2283028); conditions: primary human bronchial epithelial cells;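 on AC50: fitted both ways so AC50 may mark signal gain or loss versus DMSO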
# Procedure, shortened: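 Overt cytotoxicity was assessed as total protein in confluent human primary bronchial epithelial cultures 24 h after chemical addition, using 0.1% sulforhodamine B staining read at 560 nm.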
# [18] = read-out: Thrombomodulin, THBD (gene 7056); assay: BSK_3C_Thrombomodulin: BioMAP Diversity Plus: 3C Assay for Thrombomodulin Biomarker Activity (AID 2283029); conditions: primary human endothelial cells (HUVEC); actives raise or lower the signal
# Procedure, shortened: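 In a multiplexed primary-cell system, human umbilical vein endothelium received chemical and was assayed 24 h later for thrombomodulin by ELISA. Parallel cultures were SRB-stained (0.1% SRB after 10% TCA fixation, read at 560 nm) to flag cytotoxicity.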
# [19] = read-out: Urokinase-type plasminogen activator receptor (uPAR), PLAUR (gene 5329); assay: BSK_4H_uPAR: BioMAP Diversity Plus: 4H Assay for Urokinase-type plasminogen activator receptor (uPAR) Biomarker Activity (AID 2283030); conditions: primary human endothelial cells (HUVEC); actives raise or lower the signal
# Procedure, shortened: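 Chemicals are dosed onto human vascular endothelial primary cells (umbilical vein). After 24 h, uPAR is read by ELISA. Gain or loss of signal is fitted relative to DMSO.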
# [20] = read-out: Vascular endothelial growth factor receptor 2 (Homo sapiens) (UniProt P35968); assay: BSK_4H_VEGFRII: BioMAP Diversity Plus: 4H Assay for Vascular endothelial growth factor receptor 2 (VEGFR2) Biomarker Activity (AID 2283031); conditions: primary human endothelial cells (HUVEC); actives raise or lower the signal;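 on AC50: cell-surface VEGFR2 protein level quantified by ELISA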
# Procedure, shortened: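 VEGFRII levels on human vascular endothelial primary cells were determined by ELISA at 24 hours post-dosing, with gain- or loss-of-signal fitted against DMSO controls.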
# Chain of E-selectin (Homo sapiens) (P16581 whole entry, looked up): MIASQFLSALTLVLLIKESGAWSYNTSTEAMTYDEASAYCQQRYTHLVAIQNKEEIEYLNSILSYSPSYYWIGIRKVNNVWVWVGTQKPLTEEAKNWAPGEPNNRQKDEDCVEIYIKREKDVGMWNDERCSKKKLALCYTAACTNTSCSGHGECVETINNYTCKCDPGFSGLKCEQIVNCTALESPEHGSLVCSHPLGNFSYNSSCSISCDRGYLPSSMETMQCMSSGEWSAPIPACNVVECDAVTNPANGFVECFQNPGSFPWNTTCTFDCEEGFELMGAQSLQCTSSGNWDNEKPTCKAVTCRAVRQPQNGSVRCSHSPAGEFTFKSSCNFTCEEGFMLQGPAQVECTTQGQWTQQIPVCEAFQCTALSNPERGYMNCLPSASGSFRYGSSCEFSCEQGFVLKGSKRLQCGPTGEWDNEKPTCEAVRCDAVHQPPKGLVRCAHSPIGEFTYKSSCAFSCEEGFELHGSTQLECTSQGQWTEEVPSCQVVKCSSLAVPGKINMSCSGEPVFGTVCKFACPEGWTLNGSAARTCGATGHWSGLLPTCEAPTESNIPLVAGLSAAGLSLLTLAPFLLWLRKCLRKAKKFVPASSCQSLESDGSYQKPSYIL
structure (smiles),measurement,setting,value
CC(C)(C)c1ccccc1O,AC50,[1],100 µM (active)
same,AC50,[2],10.6 µM (active)
same,outcome,[3],inactive
same,outcome,[4],inactive
same,outcome,[5],inactive
same,outcome,[6],inactive
same,outcome,[7],inactive
same,outcome,[8],inactive
same,outcome,[9],inactive
same,outcome,[10],inactive
same,outcome,[11],inactive
same,outcome,[12],inactive
same,outcome,[13],inactive
same,outcome,[14],inactive
same,outcome,[15],inactive
same,outcome,[16],inactive
same,outcome,[17],inactive
same,outcome,[18],inactive
same,outcome,[19],inactive
same,outcome,[20],inactive
Oc1ccc(Cc2ccc(O)cc2)cc1,outcome,[1],inactive
same,outcome,[2],inactive
same,outcome,[3],inactive
same,outcome,[4],inactive
same,outcome,[5],inactive
same,outcome,[6],inactive
same,outcome,[7],inactive
same,outcome,[8],inactive
same,outcome,[9],inactive
same,outcome,[10],inactive
same,outcome,[12],inactive
same,outcome,[13],inactive
same,outcome,[14],inactive
same,outcome,[15],inactive
same,outcome,[16],inactive
same,outcome,[17],inactive
same,outcome,[18],inactive
same,outcome,[19],inactive
same,outcome,[20],inactive
Cc1ccccc1OP(=O)(Oc1ccccc1C)Oc1ccccc1C,outcome,[1],inactive
same,outcome,[2],inactive
same,outcome,[3],inactive
same,AC50,[4],5.43 µM (active)
same,AC50,[5],10.7 µM (active)
same,AC50,[6],10.2 µM (active)
same,AC50,[7],6.27 µM (active)
same,AC50,[8],6.21 µM (active)
same,AC50,[9],5.37 µM (active)
same,outcome,[10],inactive
same,outcome,[11],inactive
same,AC50,[12],6.89 µM (active)
same,AC50,[13],5.4 µM (active)
same,AC50,[14],12.5 µM (active)
same,AC50,[15],8.88 µM (active)
same,AC50,[16],15.2 µM (active)
same,AC50,[17],16 µM (active)
same,outcome,[18],inactive
same,AC50,[19],11.7 µM (active)
same,AC50,[20],9.28 µM (active)
Oc1c(Br)cc(Br)cc1Br,outcome,[1],inactive
same,outcome,[2],inactive
same,AC50,[3],100 µM (active)
same,AC50,[4],27.2 µM (active)
same,outcome,[5],inactive
same,AC50,[6],32.9 µM (active)
same,outcome,[7],inactive
same,AC50,[8],34.3 µM (active)
same,outcome,[9],inactive
same,outcome,[10],inactive
same,AC50,[12],35.5 µM (active)
same,outcome,[13],inactive
same,outcome,[14],inactive
same,AC50,[16],29.5 µM (active)
same,outcome,[18],inactive
same,outcome,[19],inactive
same,AC50,[20],27.3 µM (active)
O=[N+]([O-])c1ccc(Nc2ccccc2)cc1,outcome,[1],inactive
same,AC50,[2],12.1 µM (active)
same,outcome,[3],inactive
same,outcome,[4],inactive
same,outcome,[5],inactive
same,outcome,[6],inactive
same,AC50,[7],20 µM (active)
same,outcome,[8],inactive
same,outcome,[9],inactive
same,outcome,[10],inactive
same,outcome,[12],inactive
same,outcome,[13],inactive
same,outcome,[14],inactive
same,outcome,[15],inactive
same,outcome,[16],inactive
same,outcome,[17],inactive
same,outcome,[18],inactive
same,outcome,[19],inactive
same,outcome,[20],inactive
